High-throughput results from PubChem BioAssay.
Sampled rows, rich in hits. Any-hit rate of the full collection: about 3%.
GDH-TPI counter-1: GDH-TPI coupled enzyme inhibition counter-screen; GDH-TPI coupled enzyme counterscreen, NADH absorbance; inhibition, % at 4.8 µM; 1.2% of 360,000 active; AID 588335; in the data active = inhibition above about 30%;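 note: 0% = DMSO wells and 100% = wells lacking the enzyme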
BH1578 lux ind: induces V. cholerae light production without autoinducers | V. cholerae BH1578 lux reporter, luminescence, 6 h | activation, % at 18.7 µM | 0.16% of 350,000 active; in the data active = activation mostly above about 9.7%, no sharp cut-off
BioA inh: inhibitors of Mycobacterium tuberculosis BioA enzyme; inhibition, % at 9.99 µM; purified M. tuberculosis BioA enzyme, plate reader; 0.096% of 360,000 active; in the data active = inhibition above about 40%
FBA Mtb inh: inhibits M. tuberculosis FBA enzyme; purified M. tuberculosis FBA, fluorescence read-out; inhibition, % at 1 µM; 2.3% of 360,000 active;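 note: 0% = vehicle and 100% = reference inhibitor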
Target sequence (P9WQA3 whole entry, looked up): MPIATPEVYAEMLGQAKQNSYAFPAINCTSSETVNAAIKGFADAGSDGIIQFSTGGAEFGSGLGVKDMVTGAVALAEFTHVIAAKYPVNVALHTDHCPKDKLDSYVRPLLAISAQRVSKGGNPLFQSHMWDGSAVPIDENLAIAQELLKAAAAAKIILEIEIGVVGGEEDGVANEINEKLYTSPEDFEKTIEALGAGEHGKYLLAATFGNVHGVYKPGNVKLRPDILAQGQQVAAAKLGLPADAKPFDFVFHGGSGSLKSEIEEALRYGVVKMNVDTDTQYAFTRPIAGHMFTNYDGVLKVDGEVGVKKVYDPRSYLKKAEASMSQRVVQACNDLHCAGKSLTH
Mtb FBA inh conf: Mtb FBA inhibition, confirmed. inhibition, % at 1 µM. 78% of 5,600 active. purified M. tuberculosis FBA, fluorescence read-out. shares compounds with FBA Mtb inh;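 note: 0% = vehicle wells and 100% = reference inhibitor wells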
GDH-TPI counter-2: counter-screen for M. tuberculosis FBA inhibitors: GDH-TPI coupled enzyme inhibition | shares compounds with FBA Mtb inh | GDH-TPI coupled enzyme counterscreen, fluorescence | inhibition, % at 1 µM | 81% of 5,600 active; in the data active = inhibition above about 10%
Active calls of the source: *; i = inactive; nt = not tested or not shown; + = active, no number. Cut-off read from the data, not from the text of the source, unless noted: active = inhibition above about 27%; inactive = the rest.

SMILES	GDH-TPI counter-1	BH1578 lux ind	BioA inh	FBA Mtb inh	Mtb FBA inh conf	GDH-TPI counter-2
COc1cccc(NC(=O)Nc2cc(C)ccc2OC)c1	9.3	i	nt	2.5	nt	nt
COc1cc2c(cc1OC)-c1cc(Nc3ccccc3)nc(=O)n1CC2	18.4	i	-0.6	9.2	nt	nt
CC(=O)Oc1ccc2c(C)cc(=O)[nH]c2c1	8.2	nt	-0.8	58.1*	9.9	-2.6
CCS(=O)(=O)Nc1ccc2c(c1)C(=O)N(C)C[C@H](OC)[C@@H](C)CN(C(=O)C1CC1)[C@H](C)CO2	nt	nt	-1.4	nt	nt	nt
Cc1cccc2sc(N(CCN(C)C)C(=O)/C=C/c3cccs3)nc12	10.9	-0.2	-2.0	5.0	nt	nt
C[C@@H]1CN([C@H](C)CO)C(=O)c2cc(NC(=O)Cc3cn(C)c4ccccc34)ccc2O[C@@H]1CN(C)Cc1ccc(C(=O)O)cc1	nt	nt	7.4	nt	nt	nt
CO[C@@H]1CN(C)C(=O)c2cc(NS(=O)(=O)c3cn(C)cn3)ccc2OC[C@@H](C)N(Cc2cccc(F)c2)C[C@H]1C	nt	nt	0.8	nt	nt	nt
CC(C)Nc1nc(-c2ccccc2CO)c2sccc2n1	8.8	i	-1.1	73.7*	77.2*	58.5*
CCOc1ccccc1N(CC(=O)Nc1ccc2c(c1)OCO2)S(C)(=O)=O	0.5	-0.3	2.0	1.6	nt	nt
O=C(Nc1ccc2c(c1)[nH]c(=O)c1ccccc12)C(F)(F)F	12.9	0.1	nt	5.7	nt	nt
CCC1(OC(=O)CN(C)C)C(=O)OCc2c1cc1n(c2=O)Cc2cc3c(N)cccc3nc2-1 (centres undefined)	24.1	-0.9	nt	53.4*	-1.7	-2.2
CN1CCN(CCCNC(=O)c2ccc(/C=C3/Sc4ccccc4N(Cc4cccc(Cl)c4)C3=O)cc2)CC1	2.5	i	3.6	4.7	nt	nt
c1ccc(CCNc2ccnc3cc4ccccc4cc23)cc1	3.5	-0.5	nt	47.0*	-1.2	-1.0
O=C(NC1CCC1)[C@H]1[C@H](CO)[C@H]2Cn3c(ccc(-c4ccc(F)cc4)c3=O)[C@H]2N1Cc1ccccn1	nt	nt	2.8	nt	nt	nt
C=CCNC(=O)/C(=C/c1ccco1)NC(=O)c1ccc(Br)o1	2.0	i	0.2	1.6	nt	nt
O=C1N=C(N2CCOCC2)S/C1=C\c1ccncc1	20.5	-0.3	0.5	-0.6	nt	nt
Cc1oc2cc(O)ccc2c(=O)c1Oc1ccccc1	22.0	-0.4	-0.7	100.8*	82.7*	58.6*
COc1cc(OC)cc(-c2c(-c3cccs3)c3cc(-c4ccc5cc[nH]c5c4)ccc3n2C)c1	37.9*	i	-0.6	28.1*	116.2*	110.6*
COc1ccc(CNC(=O)C[C@H]2C[C@H](C(=O)N3CCOCC3)[C@@]3(C)c4[nH]c5cc(-c6ccco6)ccc5c4CCN3C2=O)cc1OC	1.4	-0.2	-1.7	36.3*	+	+
CO[C@@H]1CN(C)C(=O)c2cc(NS(=O)(=O)c3ccc(Oc4ccccc4)cc3)ccc2OC[C@H](C)NC[C@@H]1C	nt	nt	0.6	nt	nt	nt
Cc1ccc(-c2nc(C#N)c(NCCN3CCCCC3)o2)cc1	16.0	i	7.0	93.7*	170.0*	121.1*
Cc1cc(N=Cc2c(O)n(-c3ccc4c(c3)OCO4)c(=O)c3ccccc23)ccn1	6.1	i	3.5	38.1*	+	+
COc1ccc(-c2cn3cc(Cl)ccc3n2)cc1OC	16.2	i	2.0	57.2*	71.9*	46.5*
O=c1oc(CCCO)cc2ccc(C#Cc3ccsc3)cc12	1.2	-4.0	-0.4	57.4*	87.0*	73.1*
C[C@H](CO)N1C[C@H](C)[C@H](CN(C)C(=O)Nc2ccccc2)Oc2ccc(NS(=O)(=O)c3cn(C)cn3)cc2C1=O	nt	nt	4.2	nt	nt	nt
SMILES	GDH-TPI counter-1	BH1578 lux ind	BioA inh	FBA Mtb inh	Mtb FBA inh conf	GDH-TPI counter-2
Cc1ccccc1N(C(=O)c1snc(C(N)=O)c1N)C(C(=O)NCc1ccccc1)c1ccc(O)cc1 (centres undefined)	12.6	0.1	-1.1	42.6*	10.1	4.3
COc1ccccc1C1=NC(c2ccccc2)CN1c1ccccc1 (centres undefined)	2.1	i	1.2	101.6*	89.0*	63.4*
CCOC(=O)N1CCN(C(=O)c2ccc3nc4ccsc4c(=O)n3c2)CC1	24.8	-0.2	-0.8	29.1*	3.6	7.1
COc1ccc(C2CC(=O)C=C3c4ccc(OC)cc4CCC32)cc1 (centres undefined)	25.7	-5.0	-0.3	4.3	nt	nt
CC(=O)Nc1ccc2c(c1)[nH]c(=O)c1ccccc12	19.7	-1.0	nt	49.8*	64.3*	44.8*
C=C(Cl)COc1cc(C)cc2oc(=O)cc(CC)c12	4.5	i	-4.3	32.3*	146.1*	118.0*
COc1ccc(S(=O)(=O)Nc2cccc3c2O[C@H](CN(C)C(=O)NC2CCCCC2)[C@H](C)CN([C@H](C)CO)C3=O)cc1	nt	nt	0.8	nt	nt	nt
CCCC#Cc1ccc2c(c1)O[C@@H](CN(C)C(=O)c1ccccc1)[C@H](C)CN([C@@H](C)CO)S2(=O)=O	nt	nt	-0.2	nt	nt	nt
Cc1cc(C)n2nc(NCc3cccc(Br)c3)nc2n1	0.9	i	-11.7	57.5*	70.0*	52.3*
C[C@@H]1CCCCO[C@@H](CN(C)Cc2ccccc2)[C@@H](C)CN([C@H](C)CO)C(=O)c2cc(NC(=O)Nc3ccc(C(F)(F)F)cc3)ccc2O1	nt	nt	-0.8	nt	nt	nt
CCNC(=O)C[C@@H]1CC[C@H]2[C@@H](COc3ccc(NC(=O)Nc4ccccc4F)cc3C(=O)N2C)O1	nt	nt	-0.5	nt	nt	nt
CNC[C@H]1OCCCC[C@H](C)Oc2ccc(NC(=O)NC3CCCCC3)cc2C(=O)N([C@H](C)CO)C[C@@H]1C	nt	nt	-1.5	nt	nt	nt
O=C(Cc1cccs1)Nc1cccc(-c2nc3cc4ccccc4cc3[nH]2)c1	21.8	-3.6	nt	55.8*	-4.9	-4.2
COC(=O)c1ccc2nc(NC(=O)C(C)(C)C)sc2c1	-2.3	-3.6	nt	-3.8	nt	nt
C=CCn1c(-c2cccc(OC)c2OC)n[nH]c1=S	-5.0	i	-2.3	-0.6	nt	nt
O=C(C[C@@H]1C[C@@H]2c3cc(NS(=O)(=O)c4ccccc4)ccc3O[C@@H]2[C@H](CO)O1)N1CCCCC1	nt	nt	0.2	nt	nt	nt
COc1ccc2c(c1)c(C)cc[n+]2Cc1ccccc1	5.9	i	-2.3	40.9*	59.3*	57.1*
CC(Oc1ccccc1)C(=O)N1CCN(c2ccc(N3CCOCC3)nn2)CC1 (centres undefined)	-7.4	-0.4	5.6	29.7*	1.3	0.4
O=C(c1ccccc1)N1CCN(c2ccc(N3CCOCC3)nn2)CC1	0.7	i	4.5	31.6*	28.0*	30.4*
Cc1cccc(OCC(=O)Nc2ccc3c(C)cc(=O)oc3c2)c1	15.1	-0.3	nt	14.7	nt	nt
C[n+]1c(-c2ccccc2)cc(-c2ccc(Cl)cc2)cc1-c1ccccc1	-5.0	-0.5	nt	70.8*	78.7*	68.7*
CC(=O)NC[C@@H]1[C@@H](c2ccc(-c3cccnc3)cc2)[C@@H](CO)N1C(=O)C1CCC1	nt	nt	6.2	nt	nt	nt
Nc1nc(N2CCN(C(=O)c3ccco3)CC2)nc2ccc(Br)cc12	3.8	-1.6	nt	11.3	nt	nt
N#Cc1nc(-c2ccco2)oc1N1CCN(c2ccccc2)CC1	9.1	i	5.9	0.7	nt	nt
COc1ccccc1S(=O)(=O)N[C@H]1CC[C@@H](CCNC(=O)C2CC2)O[C@H]1CO	nt	nt	-2.5	nt	nt	nt
Cc1ccc2[nH]ccc(=O)c2c1	11.9	i	-1.9	30.4*	52.2*	38.7*
CC1(C)CC(=O)C=C(c2ccc3ccccc3c2)C1	15.6	1.6	-0.9	39.6*	-0.5	-4.5
CCOC(=O)c1[nH]c2ccc(OC)cc2c1NC(=O)CN1CCSCC1	7.1	7.7	2.4	43.9*	67.6*	52.3*
Cc1nn(-c2ccccc2)c2sc(C(=O)OC3CCOC3=O)cc12 (centres undefined)	3.2	-5.9	-2.1	56.0*	30.9*	20.2*
